# Screening data as filed in PubChem BioAssay.
# SW480 rerep – inducers of DNA re-replication in SW480 colon cancer cells. SW480 DNA re-replication, Hoechst DNA content imaging, 48 h. Potency, µM (doses to about 46.1 µM), for inactives: top-dose re-replication activation, usual class: activators. actives 1.8% (n = 340,000); also: % of control where 0% means no effect; nearly all actives have a fitted effect of over 55% in size
#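 Cells (250 per well) received 23 nL compound or DMSO by pin tool and were kept 48 hr at 37 C, 5% CO2. Nuclei were then stained with Hoechst for 40 min and scanned for DNA content.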
# KB-3-1 tox – KB-3-1 parental cell cytotoxicity; KB-3-1 viability, CellTiter-Glo ATP luminescence, 72 h; Potency, µM (top dose mostly 46.1 µM), actives largely listed as cytotoxic; actives 1.4% (n = 400,000); also: % is scaled to controls: 0 for no effect and ±100 for the full control effect; nearly all actives have a fitted effect of over 60% in size
#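 KB-3-1 cells, DMEM (no phenol red) + 10% FBS; compound by pin transfer, 72 h, 37 °C. Readout: CellTiter-Glo luminescence after 10 min. Data normalized, curve-fitted.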
# MCF10A rereplic – DNA re-replication induction in MCF 10a cells | MCF 10A DNA re-replication, Hoechst nuclear intensity, 48 h | Potency, µM (doses to about 46.1 µM), for the others: top-dose activity, positive = re-replication, actives largely listed as activators | actives 2.9% (n = 350,000); also: % of control where 0% means no effect; nearly all actives have a fitted effect of over 50% in size
# KB-V1 MDR tox – kills drug-selected multidrug resistant KB-V1 cells. actives 3.4% (n = 400,000). AID 1347076. KB-V1 MDR cells viability, CellTiter-Glo, 72 h. Potency, µM (series often up to 46.1 µM), usual class: cytotoxic; also: % is scaled to controls: 0 for no effect and ±100 for the full control effect; nearly all actives have a fitted effect of over 60% in size
#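 Cytotoxicity via CellTiter-Glo luminescence after 72 h compound exposure at 37 degrees C. Cells: drug-selected KB-V1 line, DMEM phenol-red free plus 10% FBS. Compounds tested at multiple concentrations; normalized data fitted to concentration-effect curves.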
# ELG1 repair inh – blocks ELG1-dependent DNA repair in HEK293T cells | HEK293T ELG1-luciferase reporter, luminescence, 16 h; DNA damage induced by 5-fluorouridine | Potency, µM (titrated, usually from 46.1 µM), for inactives: at the top dose activity change, negative = inhibition, most hits filed as inhibitors | actives 2.3% (n = 330,000); also: % is scaled to controls: 0 for no effect and ±100 for the full control effect; nearly all actives have a fitted effect of over 55% in size
#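 HEK293T cells expressing luciferase-tagged ELG1 (2,000/well) received 5-Fluorouridine plus compound or DMSO for 16 hr at 37 °C. Luciferase was read by ONE-Glo luminescence after 30 min at room temperature.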
# An asterisk follows results filed as active; i = inactive; ? = inconclusive; / = not tested or not shown; [ ] = another dose, or the depositor's remark. A selection: hits, their analogues and other compounds. The true share with any hit is near 8.1%. Calls follow the shape of the dose curve; as a rule, active = well fitted curve in the direction sought with a large enough effect; inconclusive = small, poorly fitted or top-dose-only effect, or another doubt; inactive = no such curve, though single readings can be large; an effect the other way counts as inactive or inconclusive. Potency is read from the fitted curve at half-maximal effect.
SMILES,SW480 rerep,KB-3-1 tox,MCF10A rereplic,KB-V1 MDR tox,ELG1 repair inh
N#C/C(=N\Nc1ccc(S(=O)(=O)N2CCOCC2)cc1)C(N)=S,4%,i,-10%,i,?
CCN(C(=O)c1c([N+](=O)[O-])cnn1C)c1ccccc1,/,i,/,i,/
Nc1cc2c(cc1Cl)-c1ccc([N+](=O)[O-])cc1C2=NO,10%,i,17%,i,/
Cc1cc(Nc2ccccc2C(=O)O)n(-c2cccc(Cl)c2)n1,5.2µM*,i,-1%,i,-8%
COc1ccc(NC(=O)Cn2cc(S(=O)(=O)Cc3ccccc3)c3ccccc32)c(OC)c1,-2%,i,0%,i,15µM*
Cc1nn(Cc2ccccc2Cl)c(C)c1C(=O)NCCN1C(=O)S/C(=C\c2ccccc2)C1=O,-7%,i,16µM*,?,-22%
COc1cc(OC)cc(C(=O)OC/C(O)=C(\C#N)c2nc3ccccc3[nH]2)c1,?,i,21µM*,i,-12%
O=[N+]([O-])c1cccc(N/N=C/c2cc([N+](=O)[O-])ccc2O)c1,-8%,i,?,i,?
C=CCn1c(=N)c(C(=O)NCCCOC)cc2c(=O)n3cccc(C)c3nc21,?,i,4.1µM*,i,-14%
COc1ncnc2c1ncn2CCCNCc1ccccn1,/,i,/,i,/
CC(C)CN(CCCNC(=O)c1cc(-c2cccs2)nc2ccccc12)CC(C)C,/,i,/,i,/
Cc1ccc2[nH]c(=O)c(CN(CCc3ccccc3)Cc3nnnn3CC3CCCO3)cc2c1 (stereo unspecified),1%,i,-8%,15µM*,-13%
Cc1ccc(Cl)cc1N1CCN(S(=O)(=O)c2ccc3c(c2)CCN3C(=O)C2CCC2)CC1,/,i,/,i,/
CC(C)(C)S(=O)N1Cc2cc(CO)ccc2[C@H]1CCO (stereo partly specified),/,i,/,i,/
CC1CCCN(S(=O)(=O)c2ccc(S(=O)(=O)NC(C)c3cccs3)cc2)C1 (stereo unspecified),-4%,i,1%,16µM*,?
Cc1ccc(C(=O)c2oc3ccccc3c2NC(=O)c2cc(-c3ccccc3O)n[nH]2)cc1,18µM*,i,9.2µM*,i,-9%
CCOC(=O)c1c(C)oc2c1c(C(c1cccnc1)N1CCCCC1)c(O)c1ccccc12 (stereo unspecified),-5%,i,?,i,?
O=C(NCCC1=CCCCC1)C1CCC(CNS(=O)(=O)c2ccccc2)CC1 (stereo unspecified),-92%,i,?,8.2µM*,-2%
COC(=O)c1ccccc1NC(=O)CSc1nc2cccnc2n1C,11%,i,-3%,i,-17%
Cc1ccccc1C=Nc1ccccc1C(N)=O,4.1µM*,3.7µM*,3.3µM*,?,?
CC(C)CNS(=O)(=O)c1ccccc1C(=O)N1CCCCC1,-5%,i,1%,15µM*,?
CCc1ccc(CN2CCCC(C(=O)N3CCCCC3)C2)cc1 (stereo unspecified),-2%,i,8%,?,-15%
O=C(CSc1nc2ccccc2nc1SCC(=O)N1CCCCC1)N1CCCCC1,2%,i,19%,i,16µM*
COCCNC(=O)c1cnc2sc(N3CCCCC3)nn2c1=O,/,i,/,i,/
CCOc1ccc(Nc2nc(N)nc(CCl)n2)cc1,?,13µM*,?,i,?
SMILES,SW480 rerep,KB-3-1 tox,MCF10A rereplic,KB-V1 MDR tox,ELG1 repair inh
COc1ccc(-c2cc(C(F)(F)F)nc(S(=O)(=O)CCCC(=O)Nc3cccc(O)c3)n2)cc1OC,?,i,6.5µM*,i,?
S=C(Nc1cccc(Cl)c1)Nc1cccc2cnccc12,-1%,18µM*,?,23µM*,?
Cc1cccc(N2CN(S(=O)(=O)c3cccc([N+](=O)[O-])c3)c3nc4ccccc4nc32)c1,-5%,?,15%,i,0%
CCOc1ccccc1NC(=O)c1cc(S(=O)(=O)N2CCOCC2)ccc1C,-4%,i,12%,?,-7%
CCC(c1nnnn1C(C)(C)CC)N(CCCN1CCOCC1)Cc1cc2cccc(C)c2[nH]c1=O (stereo unspecified),30%,i,?,i,0%
COc1cc(Cl)c(C)cc1NC(=O)CN1CCN(C(=O)c2cccs2)CC1,/,i,/,i,/
CC1Sc2ccc(C(=O)OCc3ccccc3Cl)cc2NC1=O (stereo unspecified),-2%,i,20%,?,?
O=[N+]([O-])c1nn(-c2ccccc2)n(O)c1=NCc1ccc2c(c1)OCO2,4%,i,27%,i,?
CN1CCc2c(sc3c2C(=O)NC(c2ccccn2)N3)C1 (stereo unspecified),3%,i,0%,i,21%
CCOc1ccc(NC(=O)c2cn(-c3ccc(OCC)cc3)c(=O)c3cc(OC)c(OC)cc23)cc1,-4%,i,-2%,i,?
Cc1ccc(S(=O)(=O)Nc2ccc(O)c(Sc3ncn[nH]3)c2)cc1,-19%,i,-36%,i,-8%
COC(=O)c1c(-c2ccncc2)csc1NC(=O)c1ccoc1C,0%,?,?,6.5µM*,?
CC(C)C(NS(=O)(=O)c1c(Cl)cccc1Cl)C(=O)OCC(=O)c1c[nH]c2ccccc12 (stereo unspecified),/,i,13%,21µM*,?
Cn1nnnc1Sc1ncnc2scc(-c3ccc([N+](=O)[O-])cc3)c12,21%,?,2.6µM*,i,7.3µM*
COc1ccc2nc(SCC(=O)O)nc(C)c2c1,-11%[9.22 µM],i,-1%,i,2%
CCOc1ccc(C2CC(=O)NC3=C2C(=O)CCC3)cc1 (stereo unspecified),-4%,i,-2%,i,?
CCC(OC(=O)c1cc2sccc2n1C)C(=O)NCC1CCCO1 (stereo unspecified),-4%,i,6%,23µM*,?
Cc1[nH]c2ccc(C(=O)NC3CCCC3)cc2c1C,2.6µM*,i,6%,i,?
CCSc1ccccc1C(=O)N1CCN(Cc2ccc3c(c2)OCO3)CC1,1%,i,2%,18µM*,-6%
Cc1ccsc1C(=O)Nc1ccc2c(c1)OCCO2,-1%,?,16%,21µM*,?
O=C(CCCn1c(=O)[nH]c2cc(Cl)ccc2c1=O)NC1CCCCCC1,-2%,i,0%,21µM*,-17%
NC(=O)C1CCN(Cc2nc3cc(Cl)ccc3c(=O)[nH]2)CC1,0%,?,21µM*,i,-4%
Cc1ccccc1NC(=S)Nc1cccc2cnccc12,0%,i,1%,?,?
Cc1cc(Nc2cccc(Br)c2)n2c(nc3ccccc32)c1C#N,/,8.2µM*,/,?,/
CCn1c(SCC(=O)N2c3ccccc3Sc3ccccc32)nc2c1c(=O)n(C)c(=O)n2C,?,i,?,?,15%
CCN(CC)CCN1C(=O)C(=O)/C(=C(/O)c2ccc(S(=O)(=O)N3CCOCC3)cc2)C1c1ccccc1 (stereo unspecified),5%,i,-1%,i,3%
